This is an account of results in PubChem BioAssay AID743126 (The Scripps Research Institute Molecular Screening Center, 2013).

About 2,100 (0.57%) of roughly 370,000 compounds were called active.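 Rule for the calls: active = inhibition above mean plus 3 SD of compounds lying within the high and low control bounds (cut at about 19% in these data); inactive = the rest.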 Many of the other results were omitted from the sample, so actives are more common in it than they were.

For the test, the target named is Group 3 secretory phospholipase A2 (Homo sapiens) (UniProt Q9NZ20). The test can be described thus: HGIII-sPLA2 enzyme inhibition – biochemical, QFRET, BODIPY PC-A2 liposome substrate, primary screen (AID 743126).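 Note: 0% = median of test compound wells and 100% = no enzyme DMSO wells.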 To be noted: QFRET BODIPY PC-A2 liposome hydrolysis, fluorescence; at 12.2 µM; stronger effect = higher value.
Sequence of Group 3 secretory phospholipase A2 (Homo sapiens) (Q9NZ20 whole entry, looked up): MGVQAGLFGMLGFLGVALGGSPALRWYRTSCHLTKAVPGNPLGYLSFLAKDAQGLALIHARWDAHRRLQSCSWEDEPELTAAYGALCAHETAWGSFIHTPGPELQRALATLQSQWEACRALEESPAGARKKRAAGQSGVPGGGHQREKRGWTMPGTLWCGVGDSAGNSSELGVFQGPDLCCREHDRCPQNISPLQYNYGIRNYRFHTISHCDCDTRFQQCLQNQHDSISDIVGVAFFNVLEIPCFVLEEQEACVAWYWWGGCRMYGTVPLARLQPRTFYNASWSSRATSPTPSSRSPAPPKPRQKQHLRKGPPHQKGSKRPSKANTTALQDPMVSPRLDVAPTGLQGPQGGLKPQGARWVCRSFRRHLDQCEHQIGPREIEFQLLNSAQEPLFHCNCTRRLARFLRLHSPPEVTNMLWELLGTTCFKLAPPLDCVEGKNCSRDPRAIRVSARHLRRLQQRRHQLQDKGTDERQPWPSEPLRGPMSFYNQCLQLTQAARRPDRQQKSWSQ
Consider `CCc1ccccc1NC(=O)CSc1nnc(-c2cccs2)o1`, for which the inhibition is 0.47% (inactive).

`COc1ccc(C(=O)NC(=S)NNC(=O)c2c(-c3ccccc3)noc2C)cc1`: the inhibition is 19.5% (active).

As to `Cc1cccc(NC(=S)NCCc2ccc(F)cc2)c1C`, the inhibition was 8.1% (inactive).

Regarding `CCC(=O)c1c(CC)c2n3c1=CC[C@H]3CC(Br)C=2` (some centres not stated), the inhibition is 1.91% (inactive).

On to `CCC(c1nnc(SCC(=O)NNC(=O)c2ccccc2)n1Cc1ccccc1)N(C)C` (configuration not stated), for which the inhibition is -0.56% (inactive).

For the compound `CCCCn1c(=S)[nH]c2ncccc2c1=O`, the inhibition was 2.69% (inactive).

Take `Cc1cc(NCCc2c[nH]c3ccccc23)ccc1Oc1cccnc1`: the inhibition was 24.1% (active).

As for `CC(=O)O[C@H]1c2ccccc2-c2ccccc2[C@@H]1OC(C)=O`, the inhibition is 1.14% (inactive).

Regarding `O=C(CCl)NNc1cccc(Cl)n1`, the inhibition is 71% (active).

As to `COC(=O)[C@]12C[C@H](CC(=O)NCc3cccc4ccccc34)C(=O)N(CCc3ccc(OC)c(OC)c3)C1=C[C@H](C1CCCC1)O[C@@H]2C`, the inhibition was -20.3% (inactive).

Take `O=C(CSc1nc2ccccc2s1)N=Nc1c(O)[nH]c2ccccc12`: the inhibition is -40.6% (inactive).

Turning to `NC[C@H](Cc1ccccc1)NCCc1cc(C(F)(F)F)cc(C(F)(F)F)c1`, the inhibition is 21.8% (active).

As for `CC(=O)N1CCCN(C2=Nc3ccccc3Sc3ccccc32)CC1`, the inhibition is -5.38% (inactive).

Regarding `CCOC(=O)C1CCN(C(=O)C(C)(C)NC(=O)Nc2ccccc2Cl)CC1`, the inhibition is 0.81% (inactive).

As for `CCOC12CC(C)(C)CC(C)(CC3=C1C(=O)CC(C)(C)C3)C2` (configuration not stated), the inhibition was 24.1% (active).

`CSc1ccc(NC(=O)N2CC(C)OC(C)C2)cc1` (configuration not stated): the inhibition was 10.2% (inactive).

Consider `CCSc1nnc(SCC(=O)NNC(=O)c2ccccc2F)s1`, for which the inhibition is 4.1% (inactive).

As for `COC(=O)[C@]12C[C@H](CC(=O)NCc3ccccc3)C(=O)N(CCC3=CCCCC3)C1=C[C@H](C(C)C)O[C@@H]2C1CC1`, the inhibition was -0.06% (inactive).

Regarding `CCOC(=O)N1CCN(C(=O)C[C@H]2C[C@@]3(C(=O)OC)C(=C[C@H](C(C)(C)C)O[C@@H]3C)N(Cc3ccc(Cl)cc3Cl)C2=O)CC1`, the inhibition is -6.16% (inactive).

Take `Cc1ccc(S(=O)(=O)N2CCOCC2)cc1C(=O)NC(=S)N(Cc1ccccc1)C(C)C`: the inhibition is 23.9% (active).

In the case of `CCn1c(=O)n2n(c1=O)[C@@]1(C=C3CCCC[C@H]32)N=C(NC(=O)c2ccccc2)N(Cc2ccccc2)[C@H]1Cc1ccccc1`, the inhibition is 10.8% (inactive).

In the case of `S=C(NNC(=S)NC1CC2CCC1C2)NC1CC2C=CC1C2` (configuration not stated), the inhibition is 19.5% (active).

In the case of `CCOc1ccc(N2CC(C(=O)NCc3ccccn3)CC2=O)cc1` (configuration not stated), the inhibition was 0.93% (inactive).

As to `Fc1ccc2nc(COCc3nc4ccc(F)cc4[nH]3)[nH]c2c1`, the inhibition was -3% (inactive).

With `O=C(NNC(=S)NC(=O)c1cn(-c2ccccc2)nc1-c1ccccc1)c1ccncc1`, the inhibition was 19.6% (active).

Turning to `O=C(CSc1nc2ccccc2n1Cc1ccccc1)NNC(=S)Nc1ccccc1`, the inhibition is 34.3% (active).

In the case of `C=CCn1c(C23CC4CC(CC(C4)C2)C3)n[nH]c1=S`, the inhibition was 23.5% (active).

`O=[N+]([O-])c1cc(Cl)cc(/C=N/NC(=S)Nc2cc(S(=O)(=O)N3CCOCC3)ccc2Cl)c1O`: the inhibition was 16.3% (inactive).

As for `O=C(Cc1c(Cl)cccc1Cl)NC1CC1`, the inhibition is 2.07% (inactive).

Turning to `CCCCCOc1ccc(CSC2=NCCN2)cc1[N+](=O)[O-]`, the inhibition was -1.57% (inactive).

For `CC(C)CC(=O)NC(=S)NNC(=O)c1cccc([N+](=O)[O-])c1`, the inhibition is 24.2% (active).

Consider `COc1ccc2c(c1)CN1CN(CCc3ccccc3)S(=O)(=O)CC21` (configuration not stated), for which the inhibition is 1.49% (inactive).

Consider `O=C(OC12CCCN(C1)/C(=C/c1cccnc1)C2)C1CCCC1` (configuration not stated), for which the inhibition is -0.59% (inactive).

Consider `CC(C)(C)c1ccc(CSc2nnc(-c3cccs3)o2)cc1`, for which the inhibition is -0.56% (inactive).

As to `COc1ccc(C(=O)CSc2nnc(-c3cnccn3)n2-c2ccc(C)cc2)cc1`, the inhibition was -19.7% (inactive).

Consider `CC(=O)c1nnn(-c2ccc(Cl)cc2C#N)c1C`, for which the inhibition was 21.4% (active).

For `CCCNC(=O)Nc1ccc2c(c1)C(=O)N(C)[C@H]1CC[C@H](CC(=O)NCC3CCCCC3)O[C@@H]1CO2`, the inhibition is -24.2% (inactive).

As to `COc1cccc(CNCc2ccc3c(c2)OCO3)c1`, the inhibition was 3.34% (inactive).

Regarding `Clc1ccc(-n2c(SC/C=C/c3ccccc3)nnc2-c2ccco2)cc1`, the inhibition was -11.5% (inactive).

Take `CC(C(=O)Nc1ccccc1-c1ccccc1)N1CCOCC1` (configuration not stated): the inhibition is 19.6% (active).

Consider `COc1ccc(CCNC(=O)CCC(=O)NC2CCCCC2)cc1OC`, for which the inhibition is 3.45% (inactive).

Regarding `CCS(=O)(=O)N1Cc2ccccc2CC1C(=O)Nc1ccc(OC)cc1OC` (configuration not stated), the inhibition is -0.28% (inactive).

Take `CC(NS(=O)(=O)c1ccc(OCC(=O)N2CCCC2)cc1)c1ccccc1` (configuration not stated): the inhibition was 5.02% (inactive).

As for `COc1cccc(N(C)C(=O)[C@@H](C)[C@@H](O)c2ccc3ccccc3c2)c1`, the inhibition was -10.3% (inactive).

Consider `Cc1ccc(C(=O)NC23CC4CC(CC(C4)C2)C3)c(Cl)c1`, for which the inhibition was 15.2% (inactive).

Consider `COc1ccc(-n2c(SCC(=O)Nc3ccc4cn[nH]c4c3)nnc2-c2cccnc2)cc1`, for which the inhibition was 3.42% (inactive).

`CCCCNC(=O)C[C@@H]1C(=O)N(CCc2ccc(Cl)cc2)C2=CCCC[C@]21C(=O)OCC`: the inhibition is -11% (inactive).

On to `CCC(=O)Nc1ccc2c(c1)C(=O)N(C)[C@@H]1CC[C@@H](CC(=O)NCCc3ccccc3)O[C@H]1CO2`, for which the inhibition was 4.64% (inactive).

Take `COc1ccccc1OCc1nnc(SCC(N)=O)n1-c1ccccc1`: the inhibition is 1.71% (inactive).

With `Cc1cc(C)n2ncc(C(=O)Nc3ccc4c(c3)OCCO4)c2n1`, the inhibition is 0.96% (inactive).

As to `C[C@@H]1COc2cccc(N3CCCC3)c2S(=O)(=O)N1C`, the inhibition is 2.99% (inactive).

Turning to `N#CC1(Nc2ccc(-c3ccc(Cl)cc3)cc2)CCCC1`, the inhibition was 23.6% (active).

On to `CC(C)(C)c1cc2cccnc2n1Cc1cccc(F)c1`, for which the inhibition is 20.9% (active).

Turning to `CCOc1ccc2[nH]c(=S)sc2c1`, the inhibition is 23.5% (active).

`CC(C)(C)C(=O)c1c(N)[nH]c(C(=O)c2ccccc2)c1-c1ccc(F)cc1`: the inhibition was 5.32% (inactive).

As to `COC(=O)[C@H](C(C)C)N1CCc2nnn(Cc3ccc(C)cc3)c2-c2ccccc2S1(=O)=O`, the inhibition is -9.33% (inactive).

In the case of `COC(=O)C[C@@H]1CC[C@H]2[C@@H](COc3ccc(NS(=O)(=O)CC(F)(F)F)cc3C(=O)N2C)O1`, the inhibition is 6.09% (inactive).

On to `COC(=O)[C@]12C[C@H](CC(=O)NCc3ccccc3)C(=O)N(CCc3ccc(OC)c(OC)c3)C1=C[C@H](C(C)(C)C)O[C@@H]2C`, for which the inhibition is -21.4% (inactive).

As for `C=CCn1c(-c2ccc3[nH]c(C)c(C)c3c2)n[nH]c1=S`, the inhibition was -0.35% (inactive).

On to `CC(=O)N1CCN(c2ccccc2NC(=S)NC(=O)c2cc3ccccc3o2)CC1`, for which the inhibition was 3.86% (inactive).

Regarding `Cc1ccc(-n2c(COc3ccccc3)nnc2SCC(=O)Nc2ccc3c(c2)OCCO3)cc1`, the inhibition is -18.3% (inactive).

For the compound `CC(Sc1nncn1C)C(=O)Nc1ccccc1-c1ccccc1` (configuration not stated), the inhibition is 1.14% (inactive).

On to `O=C(c1ccccc1)c1ccc(-c2ccccc2C(=O)NC2CCCCN(Cc3ccc(Cl)cc3)C2=O)cc1` (configuration not stated), for which the inhibition was -1.89% (inactive).

Regarding `COC(=O)[C@]12C[C@H](CC(=O)N3CCOCC3)C(=O)N(Cc3ccc(Cl)cc3Cl)C1=C[C@H](COCc1ccccc1)O[C@@H]2C`, the inhibition is -3.17% (inactive).

As for `Cc1ccc(NC(=O)Nc2cc(C)nn2-c2ccccc2)cc1`, the inhibition is 3.2% (inactive).

In the case of `CC(Oc1ccc2ccccc2c1)C(=O)NNC(=S)NC(=O)c1ccco1` (configuration not stated), the inhibition was 20% (active).

On to `O=S(=O)(NC1CC2CCC1C2)c1ccc(Cl)cc1` (configuration not stated), for which the inhibition is -4.6% (inactive).

Consider `O=[N+]([O-])c1ccccc1S(=O)(=O)Nc1cccc2cccnc12`, for which the inhibition was 6.98% (inactive).

For `O=C(NC(=S)Nc1ncccn1)c1ccccc1Br`, the inhibition is 20.2% (active).

With `Cc1ccc(OCc2nnc(SC/C=C/c3ccccc3)n2Cc2ccco2)cc1`, the inhibition is -14.9% (inactive).

For the compound `CN1[C@H](Cc2ccccc2)COc2cccc(N3CCSCC3)c2S1(=O)=O`, the inhibition is -2.69% (inactive).

As for `C#CCCN([C@H](C(=O)OC)C(C)C)S(=O)(=O)c1ccc(F)cc1Br`, the inhibition is 3.19% (inactive).

As for `CCOC(=O)[C@@]12CCC3=C1N(CCC3)C(=O)[C@H](CC(=O)N1CCN(C(=O)c3ccco3)CC1)C2`, the inhibition is 8.67% (inactive).

Consider `CCOC(=O)N1CCN(C(=O)C[C@@H]2C(=O)N(CCc3ccc(Cl)cc3)C3=CCCC[C@]32C(=O)OCC)CC1`, for which the inhibition is -8.77% (inactive).

On to `O=C(Nc1ccccc1)N1CCN(Cc2nc3ccccc3c(=O)[nH]2)CC1`, for which the inhibition was 7.43% (inactive).

Turning to `COc1ccc(-n2c(SCC(=O)Nc3ccccc3-c3ccccc3)nnc2-c2cccnc2)cc1`, the inhibition is -5.21% (inactive).

`CC(NC(=O)Cn1cc(C(F)(F)F)cc(Cl)c1=O)c1ccccc1` (configuration not stated): the inhibition was 0.8% (inactive).

As to `COc1cc(/C=N/n2c(C)n[nH]c2=S)ccc1OCc1ccccc1`, the inhibition is 20.9% (active).

As to `COc1ccc(OCC(=O)NCCc2ccc(S(N)(=O)=O)cc2)cc1`, the inhibition was 0.5% (inactive).

For the compound `COc1ccccc1CC(=O)Nc1ccc(S(=O)(=O)N2CCCC2)cc1`, the inhibition is -5.06% (inactive).

For the compound `COc1ccc(C2CC(c3ccc(Cl)cc3Cl)Nc3nc(N)nn32)cc1OC` (configuration not stated), the inhibition was 0.41% (inactive).

Consider `CCN(CC(=O)NCCc1ccccc1)S(=O)(=O)c1ccccc1`, for which the inhibition was 0.93% (inactive).

Take `NS(=O)(=O)c1ccc(CNC(=S)NC(=O)c2ccco2)cc1`: the inhibition was -1.55% (inactive).

In the case of `O=S(=O)(c1ccccc1)N1CCC(c2nc3ccccc3o2)CC1`, the inhibition is -1.51% (inactive).

In the case of `Brc1ccccc1C1N=C(c2ccccc2)NO1` (configuration not stated), the inhibition is 9.79% (inactive).

Regarding `CC1CC(C)(C)NC(=S)N1CCC(=O)N1CCN(Cc2ccccc2)CC1` (configuration not stated), the inhibition is 8.05% (inactive).

Turning to `CC(=O)c1cc(-c2ccc3ccccc3c2)c(=O)n2c1CCC2`, the inhibition is -7.07% (inactive).

Regarding `Nn1c(SCC(=O)Nc2ccc(S(N)(=O)=O)cc2)nnc1-c1n[nH]c2c1CCC2`, the inhibition is 9.17% (inactive).

Turning to `CCOC(=O)C(CC)Sc1ncnc2c1nnn2-c1ccc(F)cc1` (configuration not stated), the inhibition was -1.68% (inactive).

Take `Cc1ccccc1NC(=O)C1CCN(C(=O)NC2CCCCC2)CC1`: the inhibition is -4.04% (inactive).

Regarding `COc1ccc(-n2c(COc3ccc(C)cc3)nnc2SCC(=O)Nc2ccc(Oc3ccccc3)cc2)cc1`, the inhibition is -8.43% (inactive).

With `Cc1[nH]c(N)nc(=S)c1CCCNc1ccccc1`, the inhibition was 23.8% (active).

By inhibition is commonly meant the drop in the measured response relative to a control, in per cent.
